In PubChem BioAssay (Tox21):
Values joined by “and” are separate entries in the source; they are usually repeats but may differ in a detail not shown here. Equal values may be shown once. Records with an inconclusive call do not appear. Some structures have more than one record in an assay (separate samples or runs), and their calls can disagree. Active and inactive are the calls of the source. Unless noted, calls follow the shape of the dose curve; as a rule, active = well fitted curve in the direction sought with a large enough effect in the repeat runs; inconclusive = weak or mixed curves; inactive = no such curve, though single readings can be large; an effect the other way counts as inactive or inconclusive.

Experiments:
[1] = qHTS assay for small molecule agonists of the p53 signaling pathway (AID 651631; calls by dose curve; also: nearly all actives have a fitted effect of over 15% in size; also: potency is read from the fitted curve at half-maximal effect)
Method in brief: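 Testing took place in human colorectal HCT-116 cells with stable p53RE-driven beta-lactamase. After 16 h of compound exposure at 37 °C, a FRET substrate was added and fluorescence recorded 2 h later.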

[2] = qHTS assay for small molecules that induce genotoxicity in human embryonic kidney cells expressing luciferase-tagged ATAD5 (AID 651632); also: nearly all actives have a fitted effect of over 15% in size
Method in brief: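 Genotoxicity read-out via ATAD5-luciferase: HEK293T cells, 16 hr compound incubation at 37C, Amplite detection.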

[3] = qHTS assay for small molecule agonists of the p53 signaling pathway - cell viability (AID 651633; calls by dose curve; also: nearly all actives have a fitted effect of over 30% in size; also: potency is read from the fitted curve at half-maximal effect)
Method in brief: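 p53RE-bla cells, seeded at 4,000 per well and rested 5 h at 37 C/5% CO2, received compounds in DMSO for 16 h at 37 C. CellTiter-Glo was then added, and luminescence was read after 30 min at room temperature to gauge cytotoxicity.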

[4] = qHTS assay for small molecules that induce genotoxicity in human embryonic kidney cells expressing luciferase-tagged ATAD5 - cell viability (AID 651634; calls by dose curve; also: nearly all actives have a fitted effect of over 25% in size)
Method in brief: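 Live-cell protease activity (CellTiter-Fluor, fluorescence) indicates viability. HEK293T cells with luciferase-tagged ATAD5; 15.5 hr compound treatment at 37C.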

[5] = qHTS assay for small molecule disruptors of the mitochondrial membrane potential - cell viability (AID 720634; calls by dose curve;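 also: human HepG2 liver cancer cells; series mostly up to about 83 µM; nearly all actives have a fitted effect of over 20% in size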)
Method in brief: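 Human hepatoma HepG2 cells were treated for 1 hr with test chemicals, then given m-MPI dye and CellTiter-Glo. Cell viability reflects luminescence proportional to cellular ATP.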

[6] = qHTS assay for small molecule disruptors of the mitochondrial membrane potential (AID 720635)
Method in brief: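 HepG2 cells (2,000/well) attached overnight at 37C, then took compound for 1 hr at 37C, 5% CO2. Mito-MPS dye was added for 30 min; fluorescence was read at 490/535 nm (monomers) and 540/590 nm (aggregates).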

[7] = qHTS assay to test for compound auto fluorescence at 590 nm (red) in HepG2 cells (AID 720674)
Method in brief: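 Compound auto-fluorescence is scored relative to Rose Bengal sodium, measured at 540/590 nm in live HepG2 cultures after 1 hr compound contact (37 C, 5% CO2).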

[8] = qHTS assay to test for compound auto fluorescence at 535 nm (green) in HepG2 cells (AID 720675)
[9] = qHTS assay to test for compound auto fluorescence at 460 nm (blue) in HEK293 cells (AID 720678)
Method in brief: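 HEK293, 2,000 cells/well, 10% dialyzed FBS; attach 4-5 hr 37C; pin compound or DMSO; o/n 37C/5% CO2; fluorescence 405/460 nm; triamterene-equivalent units.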

[10] = qHTS assay to test for compound auto fluorescence at 590 nm (red) in HEK293 cells (AID 720679)
Method in brief: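 Intensity at 540nm excitation and 590nm emission is reported as Rose Bengal sodium-equivalent autofluorescence. Measurements followed overnight exposure (37C, 5% CO2) of HEK293 cells, 2,000 per well, to 23 nL compound.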

[11] = qHTS assay to test for compound auto fluorescence at 460 nm (blue) in HEK293 cell free culture (AID 720681)
Method in brief: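 Test compounds were pinned into cell-free culture medium (DMEM with 10% FBS) and fluorescence was read directly at Ex/Em 405/460 nm. Signals were expressed as fluorescence equivalents of triamterene, with DMSO vehicle as control.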

[12] = qHTS assay to test for compound auto fluorescence at 535 nm (green) in HEK293 cell free culture (AID 720682)
Method in brief: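 DMEM + 10% FBS, cell-free; cpd or DMSO pinned in; Ex485/Em535 read; output as fluorescein-equivalent signal.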

[13] = qHTS assay to test for compound auto fluorescence at 590 nm (red) in HEK293 cell free culture (AID 720683)
Method in brief: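 Tox21 10K library compounds were pinned into cell-free DMEM with 10% FBS and fluorescence was read at excitation 540 nm. Activity is expressed as Rose Bengal sodium equivalency.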

[14] = qHTS assay to test for compound auto fluorescence at 590 nm (red) in HepG2 cell free culture (AID 720684)
Method in brief: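 Measured in medium alone (MEM containing 10% FBS) following pintool addition of compound; emission at 590 nm with 540 nm excitation, referenced to Rose Bengal sodium.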

[15] = qHTS assay to test for compound auto fluorescence at 460 nm (blue) in HepG2 cell free culture (AID 720685)
Method in brief: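 Compound (23 nL) or DMSO pinned into cell-free MEM with 10% FBS; blue fluorescence read at 405/460 nm excitation/emission, expressed as auto-fluorescence equivalency to triamterene.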

[16] = qHTS assay to test for compound auto fluorescence at 535 nm (green) in HepG2 cell free culture (AID 720686)
[17] = qHTS assay to test for compound auto fluorescence at 460 nm (blue) in HepG2 cells (AID 720687)
Method in brief: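 Cells (2,000/well in MEM with 10% FBS) attached overnight at 37 C, then were exposed to compound or DMSO for 1 hr at 37 C, 5% CO2. Fluorescence read at Ex/Em 405/460 nm, expressed as triamterene-equivalent signal.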

[18] = target: Glucocorticoid receptor (Homo sapiens) (UniProt P04150); experiment: qHTS assay to identify small molecule agonists of the glucocorticoid receptor (GR) signaling pathway (AID 720691; active = well fitted activation curve with a large enough effect in the signal ratio in the repeat runs, not every such curve was filed as active; the % refers to the signal ratio)
Method in brief: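 Beta-lactamase reporter activity, read as fluorescence intensity, was measured in GR-bla HeLa cells exposed to compounds for 18 h at 37 C and then loaded with LiveBLAzer B/G FRET substrate for 2 h at room temperature.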

[19] = target: Glucocorticoid receptor (Homo sapiens) (UniProt P04150); experiment: qHTS assay to identify small molecule antagonists of the glucocorticoid receptor (GR) signaling pathway (AID 720692; active = well fitted inhibition curve with a large enough effect in the signal ratio in the repeat runs, not every such curve was filed as active; the % refers to the signal ratio; also: potency is read from the fitted curve at half-maximal effect)
Method in brief: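 Fluorescence from cleaved LiveBLAzer B/G FRET substrate reports GRE-driven beta-lactamase in HeLa cells; compounds are tested against 5 nM dexamethasone (final) over 18 h at 37 C, substrate incubation 2 h at room temperature.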

[20] = qHTS assay to test for compound auto fluorescence at 535 nm (green) in HEK293 cells (AID 720680)

Measured: Potency

Glucocorticoid receptor (Homo sapiens), sequence (P04150 whole entry, looked up): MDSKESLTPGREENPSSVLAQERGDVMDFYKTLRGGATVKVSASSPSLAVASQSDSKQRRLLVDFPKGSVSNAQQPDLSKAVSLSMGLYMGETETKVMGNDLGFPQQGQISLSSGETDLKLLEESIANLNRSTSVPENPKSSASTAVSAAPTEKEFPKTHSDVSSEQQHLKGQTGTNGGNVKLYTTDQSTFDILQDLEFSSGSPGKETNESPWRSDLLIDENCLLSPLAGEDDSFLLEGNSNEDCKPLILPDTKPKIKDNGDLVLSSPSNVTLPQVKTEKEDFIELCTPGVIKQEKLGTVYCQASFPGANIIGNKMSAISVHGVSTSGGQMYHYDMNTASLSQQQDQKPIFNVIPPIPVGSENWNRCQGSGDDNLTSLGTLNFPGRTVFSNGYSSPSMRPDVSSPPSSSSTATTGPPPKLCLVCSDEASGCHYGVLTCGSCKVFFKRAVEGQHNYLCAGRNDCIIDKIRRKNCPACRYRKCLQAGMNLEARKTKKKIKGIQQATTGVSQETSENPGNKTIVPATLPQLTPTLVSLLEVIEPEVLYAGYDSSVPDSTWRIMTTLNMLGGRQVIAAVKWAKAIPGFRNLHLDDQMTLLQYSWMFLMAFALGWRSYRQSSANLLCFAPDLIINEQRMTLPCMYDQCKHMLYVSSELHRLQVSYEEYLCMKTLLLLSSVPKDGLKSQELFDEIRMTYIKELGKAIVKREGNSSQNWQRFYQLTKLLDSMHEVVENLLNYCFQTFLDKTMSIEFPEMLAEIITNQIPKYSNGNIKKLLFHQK

ClCc1ccccn1
inactive: [1] | [2] | [3] | [4] | [5] | [6] | [7] | [8] | [9] | [10] | [11] | [12] | [13] | [14] | [15] | [16] | [17] | [18] | [19]

C[C@]12CC[C@H]3[C@@H](CCC4=CC(=O)CC[C@@H]43)[C@@H]1CC[C@@H]2O
active: [19] 3.01 µM and 4.25 µM and 6.85 µM
inactive: [1] | [2] | [3] | [4] | [5] | [6] | [7] | [9] | [10] | [20] | [11] | [12] | [13] | [14] | [15] | [16] | [17]

COc1ccc(CO)cc1
inactive: [1] | [3] | [4] | [5] | [6] | [7] | [8] | [9] | [10] | [20] | [11] | [12] | [13] | [14] | [15] | [16] | [17] | [18] | [19]

Cn1c(-c2ccccc2)cc(-c2ccccc2)[n+]1C
inactive: [1] | [3] | [4] | [5] | [6] | [7] | [8] | [9] | [10] | [20] | [11] | [12] | [13] | [14] | [15] | [16] | [17]

CCCCCCCCCCCCCl
inactive: [1] | [2] | [3] | [4] | [5] | [6] | [7] | [8] | [9] | [10] | [20] | [11] | [12] | [13] | [14] | [15] | [17] | [18] | [19]

C[C@]12CCC(=O)C=C1CC[C@@H]1[C@@H]2CC[C@@]2(C)[C@H]1CC[C@]2(C)O
active: [1] 21.7 µM | [19] 6.01 µM and 4.25 µM and 2.61 µM
inactive: [2] | [4] | [5] | [6] | [7] | [9] | [10] | [11] | [12] | [13] | [14] | [15] | [16] | [17]
inactive and 54.5 µM (active): [3]

CC(C)(C#N)N=NC(C)(C)C#N
inactive: [1] | [2] | [3] | [4] | [5] | [6] | [7] | [8] | [9] | [10] | [11] | [12] | [13] | [14] | [15] | [16] | [17] | [19]

Cc1ccc([N+](=O)[O-])cc1
inactive: [1] | [2] | [3] | [4] | [5] | [6] | [7] | [8] | [9] | [10] | [20] | [11] | [12] | [13] | [14] | [15] | [16] | [17] | [18] | [19]

ClC(Cl)(Cl)c1ccccc1
inactive: [1] | [2] | [3] | [4] | [5] | [6] | [7] | [9] | [10] | [11] | [12] | [13] | [14] | [15] | [16] | [17] | [19]

CNC(=S)S
inactive: [1] | [2] | [3] | [4] | [5] | [6] | [7] | [8] | [9] | [10] | [11] | [12] | [13] | [14] | [15] | [17] | [19]

CN(C)c1ccccc1
inactive: [1] | [2] | [3] | [4] | [5] | [6] | [7] | [8] | [9] | [10] | [11] | [12] | [13] | [14] | [15] | [16] | [17] | [19]

O=NN1CCOCC1
inactive: [1] | [2] | [3] | [4] | [5] | [6] | [7] | [9] | [10] | [20] | [11] | [12] | [13] | [14] | [15] | [16] | [17] | [19]

CCCCOC(=O)COC(=O)c1ccccc1C(=O)OCCCC
inactive: [1] | [2] | [3] | [4] | [5] | [6] | [7] | [8] | [9] | [10] | [20] | [11] | [12] | [13] | [14] | [15] | [16] | [17] | [18] | [19]

CC(C)(O)C#N
inactive: [1] | [2] | [3] | [4] | [5] | [6] | [7] | [8] | [9] | [10] | [11] | [12] | [13] | [14] | [15] | [16] | [17]

CCCCOCC1CO1 (stereo not drawn)
inactive: [1] | [2] | [3] | [4] | [5] | [6] | [7] | [8] | [9] | [10] | [20] | [11] | [12] | [13] | [14] | [15] | [17] | [18] | [19]
